Laboratory results taken from PubChem BioAssay (NCI).
This is part of a sample that, as a whole, favours compounds with a hit. Of some 83,000 tested, about 20% had one in any assay.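 Assay: single dose, 48 h. Readout: percent growth (0 = no net growth; negative = cell death). Active: <10.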 The source made the active and inactive calls.

What was measured:
Assay in all cases: NCI-60 one-dose screen, 48 h (100 = growth as untreated, 0 = no growth, -100 = all killed)
Conditions in all cases: 10 µM unless noted
[1] = test system: SK-MEL-2 melanoma
[2] = test system: EKVX NSCLC
[3] = test system: SN12C renal
[4] = test system: UO-31 renal
[5] = test system: TK-10 renal
[6] = test system: ACHN renal
[7] = test system: CAKI-1 renal
[8] = test system: A498 renal
[9] = test system: CCRF-CEM leukemia
[10] = test system: MOLT-4 leukemia

SMILES	growth [1]	growth [2]	growth [3]	growth [4]	growth [5]	growth [6]	growth [7]	growth [8]	growth [9]	growth [10]
CN1C(=O)CNC(=O)[C@H](NC(=O)c2nc3ccccc3cc2O)CSSC[C@H]1C(=O)NCCCc1nc2ccccc2cc1O	-12.5% (active)	85.4% (inactive)	73.4% (inactive)	62.6% (inactive)	75% (inactive)	82.3% (inactive)	107% (inactive)	118% (inactive)	14.3% (inactive)	-4.7% (active)
Cc1cc2nc3cc(C)c(N)cc3[n+](-c3ccccc3)c2cc1N	82.8% (inactive)	47.3% (inactive)	13.9% (inactive)	84.2% (inactive)	93.8% (inactive)	89.1% (inactive)	97.5% (inactive)	85.7% (inactive)	58.3% (inactive)	52.8% (inactive)
N#Cc1cccc(NC(=O)c2cc(-c3ccc(F)cc3F)ccc2O)c1	-6.68% (active)	89.4% (inactive)	4.26% (active)	-11.4% (active)	21.9% (inactive)	7.33% (active)	3.62% (active)	-33.2% (active)	27.4% (inactive)	11.8% (inactive)
COc1ccc(C(=O)COC(=O)[C@H](C[Se][Se]C[C@H](NC(=O)c2ccc(Br)cc2F)C(=O)OCC(=O)c2ccc(OC)cc2)NC(=O)c2ccc(Br)cc2F)cc1	-93.8% (active)	-69.4% (active)	-79.9% (active)	-95.4% (active)	-79.6% (active)	-86.9% (active)	-83.2% (active)	-23.8% (active)	-25.4% (active)	-1.84% (active)
CCN1C(=O)N(CC)C2Nn3c(s/c(=C4\C(=O)N(CCC(C)C)c5ccccc54)c3=O)=NC21 (stereo not given)	87.7% (inactive)	67.1% (inactive)	89.3% (inactive)	54.3% (inactive)	38.3% (inactive)	67.6% (inactive)	51.3% (inactive)	72.9% (inactive)	57.1% (inactive)	85.5% (inactive)
COc1ccc(-c2[nH]ncc2-c2cc3c(c(OC)c2)OCC(=O)N3)cc1	9.07% (active)	38.7% (inactive)	35.8% (inactive)	36.4% (inactive)	1.85% (active)	36.7% (inactive)	26% (inactive)	-21% (active)	23.2% (inactive)	31.9% (inactive)
Cc1ccc2nc(NC(=O)CSc3nc(Cl)c(C#N)c(-c4ccccc4)n3)sc2c1	102% (inactive)	102% (inactive)	98.2% (inactive)	80.7% (inactive)	107% (inactive)	102% (inactive)	94.8% (inactive)	102% (inactive)	105% (inactive)	104% (inactive)
CCOC(=O)Cn1c(C)c(/C=N/NC(=O)c2cc3c(ccc4ccccc43)o2)c2ccccc21	44.1% (inactive)	41.1% (inactive)	34.4% (inactive)	40.2% (inactive)	58.8% (inactive)	28.4% (inactive)	47.1% (inactive)	-6.48% (active)	11.3% (inactive)	18.7% (inactive)
Cc1ncc(C(=O)Nc2ccc(CN3CCN(C)CC3)c(C(F)(F)F)c2)cc1C#Cc1ccc(N)nc1	-55% (active)	9.23% (active)	2.89% (active)	-27% (active)	-28.2% (active)	-20% (active)	-71.1% (active)	-64.1% (active)	18.6% (inactive)	25.9% (inactive)
C=C(C)C1CCC2(C)OC2C1 (stereo not given)	111% (inactive)	87.4% (inactive)	108% (inactive)	115% (inactive)	100% (inactive)	104% (inactive)	81.2% (inactive)	141% (inactive)	110% (inactive)	90.7% (inactive)
COc1ccc(-c2ncnc3c2ncn3CC#CCCl)cc1	53.4% (inactive)	115% (inactive)	46.3% (inactive)	-86.7% (active)	69.8% (inactive)	52.8% (inactive)	61.8% (inactive)	55.7% (inactive)	19.1% (inactive)	4.95% (active)
CCN(CC)S(=O)(=O)c1ccc(NC(=O)CSc2nnc(C)n2-c2ccccc2)cc1	92.5% (inactive)	107% (inactive)	98.1% (inactive)	80.8% (inactive)	126% (inactive)	98.7% (inactive)	106% (inactive)	107% (inactive)	97.9% (inactive)	96.2% (inactive)
CN(C)CCS(=O)(=O)Nc1cc(-c2ccc3ncc(C#N)c(Nc4ccc(F)c(Cl)c4)c3c2)cnc1Cl	-40.4% (active)	-43.5% (active)	0.75% (active)	-55.5% (active)	-35.5% (active)	8.58% (active)	-42.3% (active)	-49.9% (active)	1.06% (active)	-25.9% (active)
C/C(=C\C(=O)c1ccc(Cl)cc1)c1ccc(Cl)cc1	98% (inactive)	79% (inactive)	103% (inactive)	59.3% (inactive)	74.7% (inactive)	98.3% (inactive)	87.8% (inactive)	104% (inactive)	88.4% (inactive)	92.6% (inactive)
O=C1NC(=O)C(Cn2cnc3ccccc32)N1 (stereo not given)	107% (inactive)	100% (inactive)	98.6% (inactive)	92.6% (inactive)	99.6% (inactive)	99.8% (inactive)	101% (inactive)	76.6% (inactive)	102% (inactive)	99.6% (inactive)
O=C1c2cccc3cccc(c23)C(=O)N1Nc1nc(N2CCOCC2)nc(N2CCN(c3ccccc3)CC2)n1	59.9% (inactive)	50% (inactive)	64.8% (inactive)	29.9% (inactive)	96% (inactive)	41.2% (inactive)	41.2% (inactive)	-3.12% (active)	56.9% (inactive)	42% (inactive)
CCc1nnc(NC(=O)c2nnn(-c3ccccc3)c2-c2ccco2)s1	108% (inactive)	84.7% (inactive)	96.4% (inactive)	87.4% (inactive)	115% (inactive)	94.5% (inactive)	92.1% (inactive)	42.7% (inactive)	77.8% (inactive)	93.7% (inactive)
CCOC(=O)C1=C(N)Oc2c(sc3c(C)cccc23)C1c1ccc(F)cc1 (stereo not given)	42.5% (inactive)	44.9% (inactive)	30.5% (inactive)	40.7% (inactive)	76% (inactive)	30.7% (inactive)	2.3% (active)	-5.94% (active)	4.35% (active)	10.2% (inactive)
COc1cc(C(=O)c2cc(C)c3[nH]c4ccc(O)cc4c3c2C)cc(OC)c1OC	62.3% (inactive)	35.9% (inactive)	25% (inactive)	22.2% (inactive)	93.3% (inactive)	24.3% (inactive)	24.5% (inactive)	-12.7% (active)	15.5% (inactive)	15.1% (inactive)
NC(=O)C1(Nc2ccc(Br)cc2)CCCC1	101% (inactive)	92% (inactive)	102% (inactive)	86.3% (inactive)	104% (inactive)	101% (inactive)	103% (inactive)	99.8% (inactive)	99.8% (inactive)	99% (inactive)
Nc1ccccc1-c1cc2c(c3c1[nH]c1ccccc13)CCCCC2	92.5% (inactive)	89.9% (inactive)	99.7% (inactive)	96.7% (inactive)	101% (inactive)	107% (inactive)	114% (inactive)	119% (inactive)	93.1% (inactive)	90.8% (inactive)
